Rows were chosen to be rich in hits. Some 0.87% of all compounds tested hit in one or more screens of this group.
IDE cell inh = inhibitors of human insulin-degrading enzyme in cells | inhibition, % at 5.59 µM | AID 434962 | 0.41% of 320,000 active | HEK cells, FAbetaB cleavage, fluorescence polarization | P14735;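 active = percent inhibition above the average of all tested compounds plus 3 SD, set per screening campaign, cut at about 16% in these data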;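 note: IDE supplied by intact live HEK cells; FP after avidin binding of uncleaved biotin substrate so inhibition keeps polarization high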
TLR9-MyD88 inh = TLR9-MyD88 interaction inhibition; Q9NR96+Q99836; CHO BLA complementation TLR9-MyD88, CCF4 FRET ratio; inhibition, % at 4.98 µM; 0.21% of 340,000 active; AID 504734;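 active = inhibition above the mean over all tested compounds plus 3 SD, cut at about 21% in these data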
TLR4 MyD88 comp = TLR4-MyD88 interaction inhibition in cells. HeLa CL3-4 TLR4/MyD88 BLA complementation, FRET ratio. AID 861. 0.18% of 200,000 active. inhibition, % at 8.4 µM; in the data active = inhibition above about 25%
IDE act = activators of human insulin-degrading enzyme in cells | P14735 | HEK cells, FAbeta-B cleavage, fluorescence polarization; 0% vehicle, 100% cell-free pure enzyme wells | activation, % at 5.96 µM | 0.073% of 340,000 active;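 active = activation above the mean of all tested compounds plus 3 SD, set per screening campaign, cut at about 17% in these data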
NOD2 RIPK2 PPI = blocks binding of human NOD2 to RIPK2 | O43353 | CHO BLA complementation NOD2-RIPK2, CCF4 ratio | inhibition, % at 4.98 µM | 0.38% of 360,000 active; in the data active = inhibition above about 21%
TLR9-MyD88 conf = TLR9-MyD88 interaction inhibition, confirmation; AID 540250; 51% of 680 active; shares compounds with TLR9-MyD88 inh; inhibition, % at 4.98 µM; CHO TLR9/MyD88 BLA complementation, CCF4 FRET ratio;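 active = mean inhibition across three repeats above about 21% taken from the earlier screen, limit read from the data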;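 note: blue over green emission ratio reports constitutive TLR9 MyD88 association via BLA complementation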
BLA counter-1 = beta-lactamase reporter inhibition, counter-screen artifact; AID 540251; shares compounds with TLR9-MyD88 inh; CHO-BLA cells, CCF4 FRET ratio, BLA reporter; 7% of 680 active; inhibition, % at 4.98 µM;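 active = mean inhibition above a 50% cutoff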;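 note: counterscreen of TLR9-MyD88 hits on CMV-driven BLA in CHO-K1 cells; higher means less blue over green ratio so more BLA blockade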
TLR9 CHO tox = CHO cell toxicity counter-screen for TLR9-MyD88 inhibitors | 39% of 680 active | TLR9-MyD88 CHO cells cytotoxicity, luminescence | inhibition, % at 4.98 µM | shares compounds with TLR9-MyD88 inh | AID 588336; in the data active = inhibition above about 11%
NOD2-RIPK2 conf = confirmation of human NOD2-RIPK2 interaction inhibitors; 70% of 1,200 active; CHO cells, NOD2-RIPK2 BLA complementation, CCF4 FRET; shares compounds with NOD2 RIPK2 PPI; inhibition, % at 4.98 µM;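 active = mean inhibition across replicates above a set limit taken from the earlier primary screen, cut at about 21% in these data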
BLA counter-2 = counter-screen for NOD2-RIPK2 interaction inhibitors: BLA reporter. shares compounds with NOD2 RIPK2 PPI. inhibition, % at 4.98 µM. CHO BLA reporter, CCF4 FRET ratio, counterscreen. AID 624371. 57% of 1,200 active;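 active = mean inhibition above the low-control mean inhibition plus three low-control SD, cut at about 11% in these data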
Hits are given with their value; - = inactive; . = not tested or not shown.

SMILES | IDE cell inh | TLR9-MyD88 inh | TLR4 MyD88 comp | IDE act | NOD2 RIPK2 PPI | TLR9-MyD88 conf | BLA counter-1 | TLR9 CHO tox | NOD2-RIPK2 conf | BLA counter-2
O=C(Cn1nnc(-c2ccccc2)n1)Nc1ccccc1N1CCOCC1 | - | - | - | - | - | . | . | . | . | .
[O-][N+](=Cc1ccccc1)CC1(O)CCCCC1 | . | - | . | . | - | . | . | . | . | .
Cc1ccc(C2CC(c3cccs3)=NN2C(=O)CSc2nc(=O)n3cc(C)ccc3n2)cc1 (configuration not stated) | - | - | . | - | - | . | . | . | . | .
CC(=NNc1nc2ccccc2o1)c1cc2ccccc2cn1 | . | 60 | . | - | 43 | 67 | 66 | 74 | 90 | 91
O=Nc1c(O)n(Cc2cccc(Cl)c2)c2ccccc12 | - | 26 | - | - | - | - | - | 14 | . | .
CC(=O)NC(c1ccc(C)cc1)c1cc([N+](=O)[O-])c2cccnc2c1O (configuration not stated) | - | - | - | - | - | . | . | . | . | .
O=[N+]([O-])c1ccc(N2N=C(c3ccco3)CC2c2ccccc2)cc1 (configuration not stated) | 22 | 38 | - | - | 56 | 21 | - | - | 49 | 53
CC(=O)Nc1cc2c3c(cccc3c1)-c1ccccc1-2 | . | 24 | . | - | 22 | - | - | - | - | 36
Cc1ccsc1/C=C1\Oc2cc(O)ccc2C1=O | . | 25 | . | . | 50 | - | - | - | 40 | 52
NS(=O)(=O)c1ccc(Oc2ccc(S(N)(=O)=O)cc2)cc1 | - | - | - | - | - | . | . | . | . | .
CN(C(=O)CN1C(=O)c2cccc(N)c2C1=O)C1CCCCC1 | - | 29 | . | - | 61 | - | - | - | 51 | 49
COc1cc(/C=C/c2ccc3c(Br)cc(Br)c(O)c3n2)ccc1O | - | 26 | . | - | 34 | 28 | - | 49 | 45 | 55
COc1cc(/C=C2\CCC/C(=C\c3ccc(O)c(OC)c3)C2=O)ccc1O | - | - | . | - | - | . | . | . | . | .
CC1CCCN(C(=O)c2cc(N3C(=O)C4C5CCC(C5)C4C3=O)ccc2Cl)C1 (configuration not stated) | - | . | - | . | . | . | . | . | . | .
CCCOc1cc(N(CC)CC)ccc1/C=C(/C#N)c1nc2ccc(C)cc2[nH]1 | 105 | 21 | - | - | 34 | - | - | - | 35 | 36
COc1cccc(NC(=O)c2nc(S(C)(=O)=O)ncc2Cl)c1 | - | 45 | . | - | 74 | 42 | - | 100 | 67 | 32
Cc1cc(C)nc(Nc2nc3ccccc3o2)n1 | - | - | . | - | - | . | . | . | . | .
O=C(N/N=C/c1cccc2ccccc12)c1ccncc1 | - | - | . | - | - | . | . | . | . | .
Cn1c2ccccc2c2nnc(SCC(=O)Nc3cccc(O)c3)nc21 | - | - | . | - | - | . | . | . | . | .
Cc1ccc(NC(=O)C(C)SCc2nc3sc(C)c(C)c3c(=O)[nH]2)nc1 (configuration not stated) | - | - | . | - | - | . | . | . | . | .
O=C(NC1CCCCC1)c1cccc2c1C(=O)c1ccc(N3CCC(Cc4ccccc4)CC3)cc1S2(=O)=O | - | 80 | . | - | - | 37 | - | - | . | .
COc1ccc2c(C#N)c3ccccn3c2c1 | - | 21 | - | - | - | - | - | - | . | .
Cc1[nH]n(-c2ccccc2)c(=O)c1C=Nc1ccc(S(=O)(=O)N=C(N)N)cc1 | - | - | . | - | - | . | . | . | . | .
Cc1ccccc1Oc1cc(-n2ncc(Cl)c(Cl)c2=O)ncn1 | - | 35 | - | - | 26 | 38 | - | 99 | 76 | -
Nc1cccc2c1C(=O)N(CCOc1ccc(F)cc1)C2=O | - | 23 | . | - | 22 | - | - | - | 33 | 44
SMILES | IDE cell inh | TLR9-MyD88 inh | TLR4 MyD88 comp | IDE act | NOD2 RIPK2 PPI | TLR9-MyD88 conf | BLA counter-1 | TLR9 CHO tox | NOD2-RIPK2 conf | BLA counter-2
O=C1C2C3CC4C5C3C1C5C1(SCCS1)C42 (configuration not stated) | . | . | . | . | - | . | . | . | . | .
COc1ccccc1CNC(=O)CN1C(=O)c2cccc(N)c2C1=O | - | 36 | . | - | 31 | - | - | - | 46 | 49
COc1ccc(-c2cc3ccc(O)cc3oc2=O)cc1 | - | 21 | . | - | 39 | - | - | - | 43 | 52
CCCCCCSc1cc(-c2nc3cnccn3c2NCCCC)ccc1OC | - | 41 | . | 20 | 44 | 26 | - | 14 | 40 | 52
COc1ccc2[nH]c3c(NCCN4CCCCC4)ncnc3c2c1 | - | - | - | - | - | . | . | . | . | .
Cc1ccc(/C=C2\Oc3c(ccc(O)c3CN3CCN(CCO)CC3)C2=O)cc1 | - | 22 | - | - | 28 | - | - | - | 24 | 28
CCc1cccc(NC(=O)C2CCCN(S(=O)(=O)c3cccs3)C2)c1 (configuration not stated) | - | - | . | - | - | . | . | . | . | .
O=C(N/N=C\c1c(O)ccc2ccccc12)c1ccc(O)cc1 | - | - | . | - | - | . | . | . | . | .
CC(=NNc1nc2ccccc2o1)c1ncccn1 | . | 26 | . | - | 27 | - | - | 99 | 34 | 30
COc1ccccc1OCC(=O)NNC(=O)c1c(-c2ccccc2Cl)noc1C | - | - | - | - | - | . | . | . | . | .
O=C(N[C@@H](Cc1ccccc1)C(=O)O)c1c(F)c(F)c(F)c(F)c1F | - | - | - | - | - | . | . | . | . | .
COc1ccccc1C(C#N)c1cccc(Cl)n1 (configuration not stated) | - | - | . | - | - | . | . | . | . | .
COc1ccc(CNC(=O)Nc2nc(C(N)Cc3ccc(C(F)(F)F)cc3)cs2)cc1 (configuration not stated) | . | . | . | . | - | . | . | . | . | .
COc1cc(OC)nc(-n2ncc(Br)c(Br)c2=O)n1 | - | 23 | - | - | 50 | 27 | - | 100 | 60 | -
Cn1c(CO)cnc1-c1ccccc1 | - | - | . | - | - | . | . | . | . | .
CCCc1cc(=O)oc2c3c(cc(OCC(=O)NCc4ccccn4)c12)OC(C)(C)CC3 | - | - | . | - | - | . | . | . | . | .
O=c1nc2c(O)cccn2c2c1c(=O)[nH]c1ccccc12 | . | 22 | - | - | 29 | - | - | - | 33 | 27
N#Cc1cccc(NC(=O)COC(=O)CCc2nc3ccccc3c(=O)[nH]2)c1 | - | 21 | - | - | - | - | - | - | . | .
Nc1cc2sc(-c3ccc(C(=O)O)cc3)nc2cc1Cl | - | 24 | - | - | 35 | - | - | 14 | 32 | 40
